The assay in a line: inhibitors of DUX4-driven ZSCAN4 reporter expression, primary screen, 293T cells, Gaussia and Italica luciferase (AID 1224904).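 As to activity change, negative = inhibition: 0% = median of neutral control wells and -100% = median of positive control wells.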 As to conditions: 293T-iDUX4 ZSCAN4-Gaussia luciferase reporter, 24 h, stronger effect = lower value, concentration not given here; for Gaussia minus Italica difference: measured here: selective DUX4 reporter inhibition. A general note: Reporter assays use an easily measured gene product as a stand-in for the process of interest.

The mark [1] stands for this setting: measured here: Italica tet-on control reporter.

Among all 37,000 compounds or so, about 290 (0.78%) were called active. Roughly 10% stayed inconclusive and do not appear here. The sample holds actives, similar compounds and a random draw of the others, so the mix is not that of the screen.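 The calls were made as follows: active = mean inhibition of at least 10% in the main channel, exceeding the control channel by a set limit; inconclusive = inhibition of 10% or more but channel gap under a set limit; inactive = mean inhibition below 10%.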

On to `Cc1noc(C)c1S(=O)(=O)N(C)C[C@@H]1OCc2ccccc2-c2ccccc2C(=O)N([C@@H](C)CO)C[C@H]1C`, for which the activity change, negative = inhibition was 1.81% (inactive) and the Gaussia minus Italica difference was -10.7%. For the same compound, the activity change, negative = inhibition under setting [1] turned out to be 12.5%.
On the same counts, the results for `CC(C)NC(=O)N1[C@H](CO)[C@H](c2ccccc2)C12CN(C(=O)Cc1cccnc1)C2` are 1.09% (inactive), -4.76% and 5.85%.
Take `C[C@@H]1CN([C@@H](C)CO)C(=O)c2c(c3ccccc3n2C)-c2ccccc2CO[C@@H]1CN(C)S(=O)(=O)CC(F)(F)F`: the activity change, negative = inhibition is 18.5% (inactive) and the Gaussia minus Italica difference was 17.3%. The activity change, negative = inhibition under setting [1] is 1.21%.
For the compound `C[C@@H]1CN([C@@H](C)CO)C(=O)c2c(c3ccccc3n2C)-c2ccccc2CO[C@H]1CN(C)C(=O)C1CC1`, the activity change, negative = inhibition is 7.74% (inactive) and the Gaussia minus Italica difference is -6.9%. Moreover, the activity change, negative = inhibition under setting [1] stood at 14.6%.
For the compound `N#C[C@@H]1[C@@H](c2ccc(C#Cc3cccc(F)c3)cc2)[C@H](CO)N1C(=O)C1CCOCC1`, the activity change, negative = inhibition is 1.6% (inactive) and the Gaussia minus Italica difference came out at -0.348%. Further, under setting [1], the activity change, negative = inhibition amounted to 1.95%.
Take `C/C=C/c1ccc2c(c1)O[C@@H](CN(C)C(=O)c1ccccn1)[C@H](C)CN([C@@H](C)CO)S2(=O)=O`: the activity change, negative = inhibition is -2.65% (inactive) and the Gaussia minus Italica difference was -6.3%. Also, the activity change, negative = inhibition under setting [1] stood at 3.66%.
On to `CNC[C@H]1Oc2ncc(C#Cc3ccccc3F)cc2C(=O)N([C@H](C)CO)C[C@H]1C`, for which the activity change, negative = inhibition is -2.73% (inactive) and the Gaussia minus Italica difference was determined as -1.72%. Also, the activity change, negative = inhibition under setting [1] is -1.01%.
The matching figures for `COc1ccc(NC(=O)N2C[C@H](O)COC[C@@H]3O[C@@H](CC(=O)NCc4ccccc4OC)CC[C@H]32)cc1`: 2.52% (inactive), -0.496% and 3.01%.
With `COc1ccccc1NC(=O)N[C@H]1C=C[C@H](CC(=O)N[C@@H](C)c2ccccc2)O[C@H]1CO`, the activity change, negative = inhibition is -2% (inactive) and the Gaussia minus Italica difference was -0.906%. Under setting [1], the activity change, negative = inhibition is -1.1%.
In the case of `CCNC(=O)[C@H]1[C@H](CO)[C@H]2Cn3c(ccc(-c4ccc(OC)cc4)c3=O)[C@H]2N1Cc1ccccc1`, the activity change, negative = inhibition was -4.11% (inactive) and the Gaussia minus Italica difference is 0.354%. In addition, the activity change, negative = inhibition under setting [1] turned out to be -4.47%.
As to `COc1cccc(CNC(=O)C[C@@H]2CC[C@H]3[C@@H](COc4ccc(NC(=O)c5cccs5)cc4C(=O)N3C)O2)c1`, the activity change, negative = inhibition was -0.0474% (inactive) and the Gaussia minus Italica difference was 2.66%. Further, the activity change, negative = inhibition under setting [1] came to -2.71%.
For the compound `CCC(=O)N1CC2(C1)[C@@H](c1ccc(-c3ccc(C#N)cc3)cc1)[C@H](CO)N2C(C)=O`, the activity change, negative = inhibition was 10.1% (inactive) and the Gaussia minus Italica difference was 11.4%. The activity change, negative = inhibition under setting [1] was determined as -1.24%.
Take `C[C@@H](O)C#Cc1ccc([C@@H]2[C@H](CO)N3CCCCN(S(=O)(=O)c4ccccc4)C[C@@H]23)cc1`: the activity change, negative = inhibition is 10.1% (inactive) and the Gaussia minus Italica difference was 13.3%. Further, under setting [1], the activity change, negative = inhibition is -3.26%.
Consider `CC=Cc1ccc2n(c1=O)C[C@@H]1[C@@H](CO)[C@H](C(=O)NCCC)[C@H]2N1C(=O)C1CC1` (mixture of isomers), for which the activity change, negative = inhibition was 3.79% (inactive) and the Gaussia minus Italica difference turned out to be -1.71%. Besides, the activity change, negative = inhibition under setting [1] is 5.5%.
Consider `CO[C@@H]1CC[C@@H]2CCOc3c(C#N)cccc3C(=O)N(C)C[C@@H](C)C(=O)N(C)C[C@@H]1O2`, for which the activity change, negative = inhibition is -3.12% (inactive) and the Gaussia minus Italica difference was found to be -1.62%. In addition, the activity change, negative = inhibition under setting [1] is -1.5%.
As for `COc1cccc(-c2ccc([C@@H]3[C@@H](CO)N(C(=O)c4ccccn4)[C@H]3C#N)cc2)c1`, the activity change, negative = inhibition was 5.81% (inactive) and the Gaussia minus Italica difference is 7.74%. Moreover, the activity change, negative = inhibition under setting [1] was -1.92%.
On the same counts, the results for `CCCC#Cc1ccc([C@@H]2[C@@H](C#N)N(C(=O)C3CCC3)[C@H]2CO)cc1` are 0.61% (inactive), -1.01% and 1.62%.
On the same counts, the results for `CN(C)c1ccc2c(c1)[C@H]1C[C@H](CC(=O)O)O[C@H](CO)[C@H]1O2` are 1.12% (inactive), -5.64% and 6.76%.
For `COc1cccc(CN2[C@H](CO)[C@@H]3c4ccccc4N(C(=O)c4ccncc4)C[C@@H]32)c1`, the activity change, negative = inhibition is -3.19% (inactive) and the Gaussia minus Italica difference is -7.25%. Moreover, the activity change, negative = inhibition under setting [1] was 4.06%.
For the compound `O=C(CCN1CCCCC1)NCC[C@@H]1CC[C@H](NS(=O)(=O)c2cccc(Cl)c2)[C@H](CO)O1`, the activity change, negative = inhibition was 5.38% (inactive) and the Gaussia minus Italica difference was determined as 12.6%. The activity change, negative = inhibition under setting [1] is -7.23%.
Consider `CC(C)NC(=O)Nc1ccc2c(c1)C(=O)N(C)[C@H]1CC[C@H](CC(=O)NCc3ccc(F)cc3)O[C@H]1CO2`, for which the activity change, negative = inhibition is -1.78% (inactive) and the Gaussia minus Italica difference is -0.872%. Besides, the activity change, negative = inhibition under setting [1] stood at -0.912%.
With `CCCNC(=O)[C@@H]1[C@@H](CO)[C@@H]2Cn3c(ccc(C4=CCCCC4)c3=O)[C@H]1N2CCC`, the activity change, negative = inhibition was 0.23% (inactive) and the Gaussia minus Italica difference came to 0.57%. Besides, under setting [1], the activity change, negative = inhibition is -0.339%.
The matching figures for `CCCNC(=O)[C@@H]1[C@@H](CO)[C@@H]2Cn3c(cccc3=O)[C@H]1N2C(=O)Nc1cc(F)ccc1F`: 6.78% (inactive), -3.98% and 10.8%.
The matching figures for `CCC(=O)N1[C@H](CO)[C@@H]2c3ccccc3N(S(=O)(=O)c3ccccc3C)C[C@@H]21`: -0.934% (inactive), -0.0907% and -0.843%.
As for `C[C@@H](NC(=O)C[C@H]1CC[C@@H](NC(=O)Cc2ccccn2)[C@@H](CO)O1)c1ccccc1`, the activity change, negative = inhibition is 14.3% (inactive) and the Gaussia minus Italica difference was 12.6%. Under setting [1], the activity change, negative = inhibition was 1.74%.
On the same counts, the results for `COc1cccc(C#Cc2ccc3c(c2)[C@@H]2[C@@H](CCN2S(=O)(=O)c2ccc(C)cc2)[C@@H](CO)N3)c1` are 8.73% (inactive), -3.21% and 11.9%.
For the compound `COCC(=O)N[C@@H]1C=C[C@@H](CC(=O)N2CCCCC2)O[C@@H]1CO`, the activity change, negative = inhibition was 6.06% (inactive) and the Gaussia minus Italica difference came out at 7.14%. In addition, the activity change, negative = inhibition under setting [1] is -1.08%.
